Results on 14 compounds are retold here after PubChem BioAssay AID1745853 (National Center for Advancing Translational Sciences (NCATS), 2022).

Holding throughout (assay): Primary Screen for Target Class Profiling of Small Molecule Inhibitors of Methyltransferases
Assay [1] addresses Catechol O-methyltransferase (Homo sapiens) (UniProt P21964). Conditions: purified enzyme, MTase-Glo SAH luminescence; activity change, negative = inhibition: at 40 µM, stronger effect = lower value; outcome: 40 uM. In a few lines:
(§1)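 Each enzyme was assayed with SAM and its substrate. SAH formation detected by MTase-Glo luminescence; single-point 40 uM screen[…].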

Assay [2] has as its target Glycine N-methyltransferase (Homo sapiens) (UniProt Q14749). Conditions: purified enzyme, MTase-Glo SAH luminescence; measured here: GNMT inhibition; at 40 µM; stronger effect = lower value. In a few lines: as §1
For assay [3], the target named is Guanidinoacetate N-methyltransferase (Homo sapiens) (UniProt Q14353). Conditions: purified enzyme, MTase-Glo SAH luminescence; measured here: GAMT inhibition; at 40 µM; stronger effect = lower value. In outline: as §1
Assay [4] addresses Histamine N-methyltransferase (Homo sapiens) (UniProt P50135). Conditions: purified enzyme, MTase-Glo SAH luminescence; measured here: HNMT inhibition; at 40 µM; stronger effect = lower value. In a few lines: as §1
In assay [5] the target is Nicotinamide N-methyltransferase (Homo sapiens) (UniProt P40261). Conditions: purified enzyme, MTase-Glo SAH luminescence; measured here: NNMT inhibition; at 40 µM; stronger effect = lower value. In a few lines: as §1
Sequence of Nicotinamide N-methyltransferase (Homo sapiens) (P40261 whole entry, looked up): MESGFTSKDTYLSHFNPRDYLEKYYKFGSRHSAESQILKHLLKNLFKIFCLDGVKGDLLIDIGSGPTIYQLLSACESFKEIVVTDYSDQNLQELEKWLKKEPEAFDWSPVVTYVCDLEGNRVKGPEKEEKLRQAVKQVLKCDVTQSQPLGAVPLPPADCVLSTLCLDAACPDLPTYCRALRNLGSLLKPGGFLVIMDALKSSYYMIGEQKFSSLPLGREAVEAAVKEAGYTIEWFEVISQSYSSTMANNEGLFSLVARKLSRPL
Assay [6] has as its target Phenylethanolamine N-methyltransferase (Homo sapiens) (UniProt P11086). Conditions: purified enzyme, MTase-Glo SAH luminescence; measured here: PNMT inhibition; at 40 µM; stronger effect = lower value. In outline: as §1

SMILES strings stand for the structures. The campaign covered roughly 25,000 compounds. About 970 (3.9%) were called active. Another 8% or so got no clear call; they are omitted. No rule for the calls is given here. What follows is part of a selection rich in actives, with near analogues and random picks from the rest.
% is scaled to controls: 0 for no effect and ±100 for the full control effect.

Sequence of Histamine N-methyltransferase (Homo sapiens) (P50135 whole entry, looked up): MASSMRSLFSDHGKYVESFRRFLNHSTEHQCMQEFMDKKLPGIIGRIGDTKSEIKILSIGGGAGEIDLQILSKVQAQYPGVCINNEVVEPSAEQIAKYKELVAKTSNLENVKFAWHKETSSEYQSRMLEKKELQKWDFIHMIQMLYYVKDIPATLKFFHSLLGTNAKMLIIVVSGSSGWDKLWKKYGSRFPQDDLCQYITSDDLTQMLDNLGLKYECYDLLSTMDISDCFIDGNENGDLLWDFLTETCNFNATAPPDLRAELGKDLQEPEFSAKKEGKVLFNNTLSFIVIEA
Sequence of Glycine N-methyltransferase (Homo sapiens) (Q14749 whole entry, looked up): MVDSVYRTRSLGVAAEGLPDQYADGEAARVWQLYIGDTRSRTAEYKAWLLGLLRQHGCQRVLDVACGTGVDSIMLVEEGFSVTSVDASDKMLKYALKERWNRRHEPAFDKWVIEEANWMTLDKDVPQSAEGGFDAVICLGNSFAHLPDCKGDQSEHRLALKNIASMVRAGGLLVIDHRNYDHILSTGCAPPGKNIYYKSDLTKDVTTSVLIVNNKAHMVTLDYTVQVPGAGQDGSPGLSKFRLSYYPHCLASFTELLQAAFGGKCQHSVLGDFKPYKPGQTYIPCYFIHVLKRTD
Sequence of Phenylethanolamine N-methyltransferase (Homo sapiens) (P11086 whole entry, looked up): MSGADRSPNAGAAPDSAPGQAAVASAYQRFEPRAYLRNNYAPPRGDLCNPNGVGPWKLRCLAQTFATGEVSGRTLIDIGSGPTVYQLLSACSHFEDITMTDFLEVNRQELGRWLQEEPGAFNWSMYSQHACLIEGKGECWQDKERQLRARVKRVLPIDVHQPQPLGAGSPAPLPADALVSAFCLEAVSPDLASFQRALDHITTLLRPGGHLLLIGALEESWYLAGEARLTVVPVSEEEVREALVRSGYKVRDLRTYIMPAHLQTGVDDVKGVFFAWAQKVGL
Sequence of Catechol O-methyltransferase (Homo sapiens) (P21964 whole entry, looked up): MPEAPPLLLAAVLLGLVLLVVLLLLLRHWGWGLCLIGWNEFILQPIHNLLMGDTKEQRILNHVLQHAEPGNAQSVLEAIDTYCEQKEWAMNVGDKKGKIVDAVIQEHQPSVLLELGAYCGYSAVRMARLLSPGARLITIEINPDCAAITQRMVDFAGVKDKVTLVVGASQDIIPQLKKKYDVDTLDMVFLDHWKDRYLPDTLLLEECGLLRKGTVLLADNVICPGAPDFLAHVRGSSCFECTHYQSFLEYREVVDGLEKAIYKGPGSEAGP

With `COc1cc(C)c(C(=O)Oc2cc(C)c(C(=O)Oc3cc(C)c(C(=O)NC(C)C(=O)O)c(O)c3)c(O[C@@H]3O[C@H](CO)[C@@H](O)[C@H](O)[C@H]3OC(C)=O)c2)c(OC)c1` (some centres undefined), the activity change, negative = inhibition in assay [1] was -0.843% (inactive); in assay [2], -0.029%; in assay [3], 0.21%; in assay [4] it was 6.89%; in assay [5], -10.4%; in assay [6] it was -0.399%.
Consider `O=C(NCc1ccc2c(c1)OCO2)c1sc(=S)n2c1[nH]c(=O)c1ccccc12`, for which the activity change, negative = inhibition in assay [1] was -20.2% (active); in assay [2], -52.7%; in assay [3], 0%; in assay [4], -2.67%; in assay [5], -35.9%; in assay [6], -28.2%.
Take `COc1ccccc1N1CCN(C(=O)C[C@@H]2C[C@@H](C(C)C)[C@H](CO)C=C2C)CC1`: the activity change, negative = inhibition in assay [1] was -4.58% (inactive); in assay [2] it was -5.78%; in assay [3] it was -7.59%; in assay [4], -2.03%; in assay [5], -11.8%; in assay [6], 3.34%.
For the compound `COc1ccc(CCN2C(=O)c3ccc(-c4ccco4)n3CC2(C)C(=O)NCc2ccc(Cl)cc2)cc1OC` (centres undefined), the activity change, negative = inhibition in assay [1] was 0.852% (inactive); in assay [2] it was -6.96%; in assay [3], 1.72%; in assay [4], 2.32%; in assay [5], -28.2%; in assay [6] it was -1.05%.
For `CC1(C)CCC(C)(C)c2cc3c(cc21)Sc1ccccc1N=C3c1ccc(C(=O)O)cc1`, the activity change, negative = inhibition in assay [1] was 9.33% (inactive); in assay [2] it was 1.76%; in assay [3] it was 4.41%; in assay [4], 11.6%; in assay [5], -26.9%; in assay [6], 3.91%.
On to `CC(C)(C)c1ccc(S(=O)(=O)NCc2ccc(C(=O)Nc3cccnc3)cc2)cc1`, for which the activity change, negative = inhibition in assay [1] was -2.26% (inactive); in assay [2], -3.93%; in assay [3], -2.21%; in assay [4], -1.56%; in assay [5], -14.6%; in assay [6], -7.18%.
In the case of `NC(=O)c1cnc(NCCc2ccc(O)c(Cl)c2)nc1NCc1ccccc1`, the activity change, negative = inhibition was -21.7% (active) in assay [1]; -31.8% in assay [2]; -12.1% in assay [3]; -36% in assay [4]; -88.5% in assay [5]; -23.4% in assay [6].
In the case of `CCC(C)(C)NC(=O)c1cccc2c1CCN2C(=O)Nc1ccc(C)cc1`, the activity change, negative = inhibition was -3.57% (inactive) in assay [1]; -1.49% in assay [2]; -2.95% in assay [3]; 1.94% in assay [4]; -7.5% in assay [5]; -2.44% in assay [6].
For the compound `CCCNC(=O)Cn1ccc2cc(S(=O)(=O)N3CCCCC3)ccc21`, the activity change, negative = inhibition in assay [1] is 4.84% (inactive); in assay [2], 9.68%; in assay [3] it was 1.89%; in assay [4] it was 7.8%; in assay [5], 9.14%; in assay [6], 4.01%.
With `CCCCN1C(=O)c2cc(C(=O)NCc3cccc(OC)c3)nn2CC1(C)C(=O)NC1CCCC1` (centres undefined), the activity change, negative = inhibition is 4.35% (inactive) in assay [1]; 5.79% in assay [2]; 1.34% in assay [3]; 1.56% in assay [4]; 5.98% in assay [5]; 5.6% in assay [6].
As for `O=C(c1coc(CN2CCN(C/C=C/c3ccccc3)CC2)n1)N1CCC[C@H]1CO`, the activity change, negative = inhibition in assay [1] was 1.4% (inactive); in assay [2], -0.744%; in assay [3] it was 2.52%; in assay [4], 0.892%; in assay [5] it was -2.33%; in assay [6], 15.6%.
Consider `CCCCOc1ccc(CNC(=O)c2cc3n(n2)CC(C)(C(=O)NCc2ccccc2)N(C)C3=O)cc1` (centres undefined), for which the activity change, negative = inhibition in assay [1] was 6.54% (inactive); in assay [2] it was 8.47%; in assay [3], 0.793%; in assay [4], 9.19%; in assay [5] it was 11.5%; in assay [6], 7.21%.
For `CCc1ccc(S(=O)(=O)c2nnn3c2nc(N2CCCCC2)c2ccccc23)cc1`, the activity change, negative = inhibition in assay [1] was 3.62% (inactive); in assay [2] it was 0.777%; in assay [3] it was 0%; in assay [4], 6.93%; in assay [5], -3.24%; in assay [6], -1.25%.
In the case of `CCCCNC(=O)CCc1nnc2n(CC(C)C)c(=O)c3ccccc3n12`, the activity change, negative = inhibition is 3.12% (inactive) in assay [1]; -1.98% in assay [2]; 4.49% in assay [3]; 5.26% in assay [4]; 4.71% in assay [5]; -0.917% in assay [6].
